High-throughput results (PubChem BioAssay)
In the library only some 9.2% were active in any assay of this set; here they are far more common.
ELG1 genotoxic: induces genotoxicity in HEK293T cells with luciferase-tagged ELG1; Potency, µM (titrated, usually from 46 µM), hits mostly activators; AID 504466; HEK293T ELG1-luciferase reporter, luminescence, 16 h; hit rate 1.3% among 330,000; note: nearly all actives have a fitted effect of over 60% in size
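Genotoxicity was scored as increased ELG1-luciferase reporter signal, measured by ONE-Glo luminescence (30 min, room temperature). Compound or vehicle exposure of the HEK293T reporter cells lasted 16 hr at 37°C.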
FLuc counter: inhibits or activates purified firefly luciferase, miR-21 counter-screen; P08659; purified FLuc, Km substrates, luminescence inhibition; Potency, µM (titrated, usually from 57.5 µM), most hits filed as inhibitors; hit rate 6.9% among 360,000; AID 588342; note: nearly all actives have a fitted effect of over 55% in size
Target sequence (P08659 whole entry, looked up): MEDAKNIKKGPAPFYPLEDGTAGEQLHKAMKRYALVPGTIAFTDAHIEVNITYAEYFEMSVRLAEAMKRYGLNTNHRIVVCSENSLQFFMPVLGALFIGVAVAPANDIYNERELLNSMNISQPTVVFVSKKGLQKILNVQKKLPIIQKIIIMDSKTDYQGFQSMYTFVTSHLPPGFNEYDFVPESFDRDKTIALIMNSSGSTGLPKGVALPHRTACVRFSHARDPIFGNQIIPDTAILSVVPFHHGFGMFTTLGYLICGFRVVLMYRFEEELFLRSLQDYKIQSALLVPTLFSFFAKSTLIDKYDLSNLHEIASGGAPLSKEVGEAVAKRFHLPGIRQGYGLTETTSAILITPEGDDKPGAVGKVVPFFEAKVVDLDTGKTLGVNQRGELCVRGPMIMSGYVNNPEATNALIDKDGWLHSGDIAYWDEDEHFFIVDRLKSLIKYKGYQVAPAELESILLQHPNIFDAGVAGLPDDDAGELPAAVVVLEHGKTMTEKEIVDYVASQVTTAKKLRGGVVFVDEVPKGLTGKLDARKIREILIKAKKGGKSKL
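Biochemical qHTS of compounds, final roughly 60 µM downward over six points, against 10 nM purified firefly luciferase using Km concentrations of substrates (10 uM D-luciferin, 10 uM ATP) in Tris acetate pH 7.5 buffer; luminescence output.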
Rab9 promoter act: activators of Rab9 promoter; Huh7 Rab9 promoter-luciferase reporter, luminescence, 24 h; Potency, µM (highest dose often 9.22 µM), actives largely listed as activators; hit rate 2.8% among 320,000; AID 485297; note: nearly all actives have a fitted effect of over 60% in size
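Luciferase signal after 10 min detection reagent at ambient indicates Rab9 promoter upregulation; stably transfected Huh7 cells were treated 24 h with compound in DMSO at 37 °C, 5% CO2.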
NPC1 promoter act: activates the NPC1 promoter. Huh7 NPC1 promoter luciferase reporter, 24 h. Potency, µM (doses to about 9.22 µM), most hits filed as activators. hit rate 2.4% among 320,000; note: nearly all actives have a fitted effect of over 60% in size
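Huh7 cells stably carrying NPC1 promoter–luciferase, plated in Opti-MEM with 10% FBS for 2 h, were exposed to compound in DMSO for 24 h at 37 °C; luciferase reagent was added for 10 min and luminescence read.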
SMN2 splice enh: SMN2 splice variant enhancement. hit rate 2.8% among 210,000. HEK293 SMN2-luciferase splicing reporter, luminescence, 30-36 h. Potency, µM (top dose mostly 46.1 µM), usual class: activators; note: nearly all actives have a fitted effect of over 55% in size
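HEK293 cells carry an SMN2 minigene-luciferase reporter in which exon 7 inclusion puts luciferase in frame. Cells were seeded at 2000 cells/well, attached for 10-12 hours, then exposed to compounds for 30-36 hours at 37C before ONE-Glo luminescence.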
ELG1 repair inh: inhibitors of ELG1-dependent DNA repair in HEK293T cells. HEK293T ELG1-luciferase reporter, luminescence, 16 h; DNA damage induced by 5-fluorouridine. Potency, µM (titrated, usually from 46.1 µM), hits mostly inhibitors. hit rate 2.3% among 330,000. AID 504467; note: nearly all actives have a fitted effect of over 55% in size
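Reporter activity after DNA damage by 5-fluorouridine is monitored. Compound-treated cells incubate 16 hr at 37 °C, then ONE-Glo is added for 30 min before luminescence reading.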
Hits are given with their value; - = inactive; ? = inconclusive; . = no result shown; [ ] = another dose, or the depositor's remark. Calls come from the whole dose curve; as a rule, active = well fitted curve in the direction sought with a large enough effect; inconclusive = small, poorly fitted or top-dose-only effect, or another doubt; inactive = no such curve, though single readings can be large; an effect the other way counts as inactive or inconclusive.

SMILES | ELG1 genotoxic | FLuc counter | Rab9 promoter act | NPC1 promoter act | SMN2 splice enh | ELG1 repair inh
Cc1ccc(S(=O)(=O)Nc2ccc(C(=O)NCCCn3ccnc3)cc2)cc1[N+](=O)[O-] | - | - | - | - | . | ?
COc1ccc(C(=O)N/N=C/c2ccc(OC(=O)c3ccccc3)cc2)cc1 | ? | - | - | - | -[1.84 µM] | ?
COc1ccc2c(Sc3ccccc3)c(C(=O)NCCN(C)C)[nH]c2c1 | . | 4.8µM | . | . | . | .
CCc1ccccc1NC(=O)Cn1c(=O)n(CCc2ccccc2)c(=O)c2sc3ccccc3c21 | . | - | . | . | - | .
O=C(OCCN1CCOCC1)c1ccc(O)cc1 | - | - | - | - | . | -
CCOc1ccc(CNC(=O)c2cc3oc4ccccc4c3n2C)cc1 | - | - | - | - | 25µM | ?
O=C(Nc1ccc(NC(=O)C2CC2)cn1)c1ccccc1Cl | ? | ? | - | - | 25µM | ?
CCOc1ccc(S(=O)(=O)Nc2ccc(-c3ccc(N4CCCC4)nn3)cc2)cc1 | . | - | . | . | . | .
CCOC(=O)c1csc(NC(=O)COc2ccc(Cl)cc2Cl)n1 | - | 23.9µM | - | - | - | -
Cc1ccc(C(C)C)cc1OCC(=O)NNC(=O)Nc1ccccc1 | - | - | - | - | . | ?
CCCCNC(=O)Nc1ccccc1C(=O)Nc1ccc(OC)cc1 | - | 10.7µM | - | - | - | ?
CCN1CCN(Cc2ccc(OCc3ccccc3)cc2)CC1 | 10.3µM | 21.3µM | -[1.84 µM] | 3.98µM | - | ?
CC(=O)Nc1ccc(S(=O)(=O)Oc2ccc(/C=C3\SC(N)=NC3=O)cc2)cc1 | - | - | - | - | - | -
O=c1cc(-c2ccccc2Cl)oc2ccc([N+](=O)[O-])c(O)c12 | - | - | - | - | - | -
CCCCCCCCCCCCOCC1CO1 (stereo unspecified) | . | . | . | . | - | .
CCCn1c(N)c(C(=O)CSc2nc(C3CC3)n(-c3ccccc3)n2)c(=O)[nH]c1=O | ? | . | . | . | . | -
Cc1nc(NCc2ccccc2)c2nc(-c3ccccc3)n(CCCN3CCCCC3C)c2n1 (stereo unspecified) | . | . | . | . | - | .
O=C1C=C(NNC(=O)c2cccnc2)CC(c2ccco2)C1 (stereo unspecified) | - | - | - | - | - | -
CCCn1c(=O)c2sccc2n2c(CCCC(=O)N3CCN(c4ccc(OC)cc4)CC3)nnc12 | . | - | . | . | . | .
COc1ccc2c(c1)O[C@@H](c1ccc3c(c1)OCO3)[C@H](OC(=O)Nc1ccc(C)c(Br)c1)C2=O | . | . | . | . | - | .
Cn1cccc1/C=C1\CCc2ccccc2C1=O | ? | 1.5µM | 0.13µM | 0.35µM | 1µM | ?
Cc1c(C(=O)Nc2nc3ccccc3[nH]2)oc2ccccc12 | ? | 3.01µM | 3.98µM | ? | 10µM | ?
Cc1ccc(Cc2nc3ccccc3nc2SCC(=O)NCCc2ccccc2)cc1 | . | - | . | . | . | .
CSc1ncc(C(=O)Nc2ccc(C)c(Cl)c2)c(-c2ccccc2)n1 | . | - | . | . | . | .
COc1ccc(CCN(C)C(=O)c2cc(-c3ccccc3)nc3ccccc23)cc1OC | - | 15µM | - | - | . | ?
SMILES | ELG1 genotoxic | FLuc counter | Rab9 promoter act | NPC1 promoter act | SMN2 splice enh | ELG1 repair inh
CCN(CC)c1ccc(/C=N/NC(=O)c2ccc3nc[nH]c3c2)cc1 | - | 19µM | - | - | . | ?
Cc1nc(NC(=O)c2cc3c(s2)CCCCC3)sc1C(=O)N(C)C | ? | 13µM | ? | ? | ? | ?
COc1ccc(-c2nnc(C3CCN(S(=O)(=O)c4cccc(Cl)c4)CC3)o2)cc1 | . | - | . | . | - | .
Cc1ccc(-c2cn(-c3ccccc3)c(SCC(=O)NC3CCS(=O)(=O)C3)n2)cc1C (stereo unspecified) | ? | ? | 2µM | 3.2µM | ? | ?
C[C@@H](C(=O)Nc1ccc2ccccc2c1)[C@H]1C[C@]1(C)[C@H](NC(=O)c1cccnc1)c1ccccc1 | - | - | - | - | - | 18µM
O=P(O)(O)O[C@@H]1O[C@H](CO)[C@@H](O)[C@H](O)[C@@H]1O | . | . | . | . | -[9.22 µM] | .
C/C(=N\Nc1cccc([N+](=O)[O-])c1)c1ccccc1O | ? | 19µM | ? | - | . | ?
C/C(Cl)=C/CSc1nn2c(=O)c3ccccc3nc2s1 | ? | 12µM | ? | ? | - | ?
CC1=NN(C(N)=S)C(=O)C1N=Nc1c(Br)cc(Br)cc1Br (stereo unspecified) | - | ? | - | - | . | -
COc1ccccc1Nc1ccc2nonc2c1[N+](=O)[O-] | - | - | - | - | . | -
